Substitutions are numbered along the chain they refer to.
Experiments:
Test in all cases: PBM; 200 nM protein, PBS
Details in all cases: dsDNA, one strand shown
HOXB4 [1] = target: HOXB4 (Homo sapiens, UniProt P17483 148-234)
VENTX [2] = target: T1, VENTX (Homo sapiens, UniProt O95231 78-163, R121Q)
T1 sequence: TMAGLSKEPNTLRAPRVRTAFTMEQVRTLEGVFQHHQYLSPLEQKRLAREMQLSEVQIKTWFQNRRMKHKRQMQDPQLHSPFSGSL

HOXA4 [3] = target: HOXA4 (Homo sapiens, UniProt Q00056 201-287, W262R)
PRRX1 [4] = target: PRRX1 (Homo sapiens, UniProt P54821 80-166, F113S)
Chain of PRRX1 (Homo sapiens, UniProt P54821 80-166, F113S) (P54821 80-166 F113S): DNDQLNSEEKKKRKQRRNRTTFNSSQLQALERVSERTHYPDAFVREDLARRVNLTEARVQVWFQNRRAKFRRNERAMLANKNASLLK

VENTX [5] = target: T2, VENTX (Homo sapiens, UniProt O95231 78-163, Y115F)
T2 sequence: T1 sequence with Y38F, Q44R

HOXB6 = HOXB6 (Homo sapiens, UniProt P17509 132-218, K202E)
Chain of HOXB6 (P17509 132-218 K202E): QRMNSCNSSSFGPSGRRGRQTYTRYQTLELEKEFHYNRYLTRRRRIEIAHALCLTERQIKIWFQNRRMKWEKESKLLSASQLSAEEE

HOXA2 = HOXA2 (Homo sapiens, UniProt O43364 129-215, R185T)
Chain of HOXA2 (O43364 129-215 R185T): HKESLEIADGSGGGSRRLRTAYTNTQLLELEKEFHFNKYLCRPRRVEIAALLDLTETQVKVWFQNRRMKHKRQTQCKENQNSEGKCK

HOXA4 [6] = target: HOXA4 (Homo sapiens, UniProt Q00056 201-287, R217L)
Chain of HOXA4 (Homo sapiens, UniProt Q00056 201-287, R217L) (Q00056 201-287 R217L): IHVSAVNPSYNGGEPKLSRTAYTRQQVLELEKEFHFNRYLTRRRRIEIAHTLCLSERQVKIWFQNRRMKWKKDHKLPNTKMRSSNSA

HOXB4 [7] = target: HOXB4 (Homo sapiens, UniProt P17483 148-234, V174I)
Chain of HOXB4 (Homo sapiens, UniProt P17483 148-234, V174I) (P17483 148-234 V174I): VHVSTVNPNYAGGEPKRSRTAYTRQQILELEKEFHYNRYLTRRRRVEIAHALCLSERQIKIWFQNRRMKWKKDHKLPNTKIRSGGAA

MSX2 [8] = target: MSX2 (Homo sapiens, UniProt P35548 130-214, R199I)
Chain of MSX2 (Homo sapiens, UniProt P35548 130-214, R199I) (P35548 130-214 R199I): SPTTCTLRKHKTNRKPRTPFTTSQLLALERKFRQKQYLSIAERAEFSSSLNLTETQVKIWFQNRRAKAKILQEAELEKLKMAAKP

HOXA4 [9] = target: HOXA4 (Homo sapiens, UniProt Q00056 201-287)
Chain of HOXA4 (Homo sapiens, UniProt Q00056 201-287) (Q00056 201-287): as the sequence (Q00056 201-287 R217L) above, with L17R counted along it

MSX2 [10] = target: MSX2 (Homo sapiens, UniProt P35548 130-214)
Chain of MSX2 (Homo sapiens, UniProt P35548 130-214) (P35548 130-214): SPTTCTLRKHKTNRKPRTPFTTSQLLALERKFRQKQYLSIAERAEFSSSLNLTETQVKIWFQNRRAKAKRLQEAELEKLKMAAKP

MSX2 [11] = target: MSX2 (Homo sapiens, UniProt P35548 130-214, F161Y)
Chain of MSX2 (Homo sapiens, UniProt P35548 130-214, F161Y) (P35548 130-214 F161Y): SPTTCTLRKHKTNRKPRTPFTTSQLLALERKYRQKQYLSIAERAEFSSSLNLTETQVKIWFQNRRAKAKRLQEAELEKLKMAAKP

VAX1 [12] = target: VAX1 (Homo sapiens, UniProt Q5SQQ9 86-172, T142I)
Chain of VAX1 (Homo sapiens, UniProt Q5SQQ9 86-172, T142I) (Q5SQQ9 86-172 T142I): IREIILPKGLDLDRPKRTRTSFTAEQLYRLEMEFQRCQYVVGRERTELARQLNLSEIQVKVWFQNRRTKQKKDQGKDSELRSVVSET

HOXA4 [13] = target: HOXA4 (Homo sapiens, UniProt Q00056 201-287, W262F)
Chain of HOXA4 (Homo sapiens, UniProt Q00056 201-287, W262F) (Q00056 201-287 W262F): as the sequence (Q00056 201-287 R217L) above, with L17R, W62F counted along it

PRRX1 [14] = target: PRRX1 (Homo sapiens, UniProt P54821 80-166)
Chain of PRRX1 (Homo sapiens, UniProt P54821 80-166) (P54821 80-166): as the sequence (P54821 80-166 F113S) above, with S34F counted along it

VAX1 [15] = target: VAX1 (Homo sapiens, UniProt Q5SQQ9 86-172, K157R)
Chain of VAX1 (Homo sapiens, UniProt Q5SQQ9 86-172, K157R) (Q5SQQ9 86-172 K157R): as the sequence (Q5SQQ9 86-172 T142I) above, with I57T, K72R counted along it

PAX4 [16] = target: T3, PAX4 (Homo sapiens, UniProt O43316 9-242, R200Q)
T3 sequence: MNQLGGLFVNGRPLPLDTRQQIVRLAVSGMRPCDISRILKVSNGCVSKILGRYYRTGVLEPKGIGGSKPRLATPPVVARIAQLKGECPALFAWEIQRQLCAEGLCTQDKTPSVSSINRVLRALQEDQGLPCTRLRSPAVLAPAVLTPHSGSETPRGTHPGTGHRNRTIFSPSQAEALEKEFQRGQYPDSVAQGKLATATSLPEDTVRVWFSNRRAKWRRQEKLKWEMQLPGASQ

PAX4 [17] = target: T4, PAX4 (Homo sapiens, UniProt O43316 9-242, F177V)
T4 sequence: T3 sequence with F169V, Q192R

PAX4 [18] = target: T5, PAX4 (Homo sapiens, UniProt O43316 9-242, F177Y)
T5 sequence: T3 sequence with F169Y, Q192R

Chain of HOXB4 (Homo sapiens, UniProt P17483 148-234) (P17483 148-234): as the sequence (P17483 148-234 V174I) above, with I27V counted along it
Chain of HOXA4 (Homo sapiens, UniProt Q00056 201-287, W262R) (Q00056 201-287 W262R): as the sequence (Q00056 201-287 R217L) above, with L17R, W62R counted along it

Row | Sequence | binding signal (HOXB4 [1]) | binding signal (VENTX [2]) | binding signal (HOXA4 [3]) | binding signal (PRRX1 [4]) | binding signal (VENTX [5]) | binding signal (HOXB6) | binding signal (HOXA2) | binding signal (HOXA4 [6]) | binding signal (HOXB4 [7]) | binding signal (MSX2 [8]) | binding signal (HOXA4 [9]) | binding signal (MSX2 [10]) | binding signal (MSX2 [11]) | binding signal (VAX1 [12]) | binding signal (HOXA4 [13]) | binding signal (PRRX1 [14]) | binding signal (VAX1 [15]) | binding signal (PAX4 [16]) | binding signal (PAX4 [17]) | binding signal (PAX4 [18])
1 | AGCAATTA | 13 upbm affinity estimate (log intensity, higher = more binding, comparable within an allelic series) | 12 upbm affinity estimate (log intensity, higher = more binding, comparable within an allelic series) | 10.5 upbm affinity estimate (log intensity, higher = more binding, comparable within an allelic series) | 11.1 upbm affinity estimate (log intensity, higher = more binding, comparable within an allelic series) | 11.8 upbm affinity estimate (log intensity, higher = more binding, comparable within an allelic series) | 9.92 upbm affinity estimate (log intensity, higher = more binding, comparable within an allelic series) | 12.8 upbm affinity estimate (log intensity, higher = more binding, comparable within an allelic series) | 12 upbm affinity estimate (log intensity, higher = more binding, comparable within an allelic series) | 13.7 upbm affinity estimate (log intensity, higher = more binding, comparable within an allelic series) | 13.2 upbm affinity estimate (log intensity, higher = more binding, comparable within an allelic series) | 13.7 upbm affinity estimate (log intensity, higher = more binding, comparable within an allelic series) | 14.1 upbm affinity estimate (log intensity, higher = more binding, comparable within an allelic series) | 13.8 upbm affinity estimate (log intensity, higher = more binding, comparable within an allelic series) | 12.8 upbm affinity estimate (log intensity, higher = more binding, comparable within an allelic series) | 11.5 upbm affinity estimate (log intensity, higher = more binding, comparable within an allelic series) | 13.3 upbm affinity estimate (log intensity, higher = more binding, comparable within an allelic series) | 12.7 upbm affinity estimate (log intensity, higher = more binding, comparable within an allelic series) | – | – | –
2 | ACTAATTA | 13.5 upbm affinity estimate (log intensity, higher = more binding, comparable within an allelic series) | 12.8 upbm affinity estimate (log intensity, higher = more binding, comparable within an allelic series) | 10.9 upbm affinity estimate (log intensity, higher = more binding, comparable within an allelic series) | 12 upbm affinity estimate (log intensity, higher = more binding, comparable within an allelic series) | 12.6 upbm affinity estimate (log intensity, higher = more binding, comparable within an allelic series) | 10.2 upbm affinity estimate (log intensity, higher = more binding, comparable within an allelic series) | 14 upbm affinity estimate (log intensity, higher = more binding, comparable within an allelic series) | 12.9 upbm affinity estimate (log intensity, higher = more binding, comparable within an allelic series) | 14.2 upbm affinity estimate (log intensity, higher = more binding, comparable within an allelic series) | 13.5 upbm affinity estimate (log intensity, higher = more binding, comparable within an allelic series) | 14.2 upbm affinity estimate (log intensity, higher = more binding, comparable within an allelic series) | 14.1 upbm affinity estimate (log intensity, higher = more binding, comparable within an allelic series) | 13.8 upbm affinity estimate (log intensity, higher = more binding, comparable within an allelic series) | 14.1 upbm affinity estimate (log intensity, higher = more binding, comparable within an allelic series) | 12.8 upbm affinity estimate (log intensity, higher = more binding, comparable within an allelic series) | 13.7 upbm affinity estimate (log intensity, higher = more binding, comparable within an allelic series) | 14.2 upbm affinity estimate (log intensity, higher = more binding, comparable within an allelic series) | 12.7 upbm affinity estimate (log intensity, higher = more binding, comparable within an allelic series) | 10.8 upbm affinity estimate (log intensity, higher = more binding, comparable within an allelic series) | 11.4 upbm affinity estimate (log intensity, higher = more binding, comparable within an allelic series)
3 | CCTAATTA | 13.5 upbm affinity estimate (log intensity, higher = more binding, comparable within an allelic series) | 12.6 upbm affinity estimate (log intensity, higher = more binding, comparable within an allelic series) | 10.7 upbm affinity estimate (log intensity, higher = more binding, comparable within an allelic series) | 11.6 upbm affinity estimate (log intensity, higher = more binding, comparable within an allelic series) | 12.4 upbm affinity estimate (log intensity, higher = more binding, comparable within an allelic series) | 10 upbm affinity estimate (log intensity, higher = more binding, comparable within an allelic series) | 14 upbm affinity estimate (log intensity, higher = more binding, comparable within an allelic series) | 12.6 upbm affinity estimate (log intensity, higher = more binding, comparable within an allelic series) | 14.2 upbm affinity estimate (log intensity, higher = more binding, comparable within an allelic series) | 13.2 upbm affinity estimate (log intensity, higher = more binding, comparable within an allelic series) | 14.2 upbm affinity estimate (log intensity, higher = more binding, comparable within an allelic series) | 14.1 upbm affinity estimate (log intensity, higher = more binding, comparable within an allelic series) | 13.7 upbm affinity estimate (log intensity, higher = more binding, comparable within an allelic series) | 13.9 upbm affinity estimate (log intensity, higher = more binding, comparable within an allelic series) | 12.3 upbm affinity estimate (log intensity, higher = more binding, comparable within an allelic series) | 13.6 upbm affinity estimate (log intensity, higher = more binding, comparable within an allelic series) | 14.1 upbm affinity estimate (log intensity, higher = more binding, comparable within an allelic series) | 12.5 upbm affinity estimate (log intensity, higher = more binding, comparable within an allelic series) | 10.8 upbm affinity estimate (log intensity, higher = more binding, comparable within an allelic series) | 11.3 upbm affinity estimate (log intensity, higher = more binding, comparable within an allelic series)
4 | CAATTAAG | 13 upbm affinity estimate (log intensity, higher = more binding, comparable within an allelic series) | 12 upbm affinity estimate (log intensity, higher = more binding, comparable within an allelic series) | 10.6 upbm affinity estimate (log intensity, higher = more binding, comparable within an allelic series) | 11.3 upbm affinity estimate (log intensity, higher = more binding, comparable within an allelic series) | 11.6 upbm affinity estimate (log intensity, higher = more binding, comparable within an allelic series) | 9.95 upbm affinity estimate (log intensity, higher = more binding, comparable within an allelic series) | 12.9 upbm affinity estimate (log intensity, higher = more binding, comparable within an allelic series) | 12.1 upbm affinity estimate (log intensity, higher = more binding, comparable within an allelic series) | 13.7 upbm affinity estimate (log intensity, higher = more binding, comparable within an allelic series) | 12.8 upbm affinity estimate (log intensity, higher = more binding, comparable within an allelic series) | 13.8 upbm affinity estimate (log intensity, higher = more binding, comparable within an allelic series) | 13.9 upbm affinity estimate (log intensity, higher = more binding, comparable within an allelic series) | 13.4 upbm affinity estimate (log intensity, higher = more binding, comparable within an allelic series) | 12.8 upbm affinity estimate (log intensity, higher = more binding, comparable within an allelic series) | 11.7 upbm affinity estimate (log intensity, higher = more binding, comparable within an allelic series) | 13.3 upbm affinity estimate (log intensity, higher = more binding, comparable within an allelic series) | 12.5 upbm affinity estimate (log intensity, higher = more binding, comparable within an allelic series) | 11.9 upbm affinity estimate (log intensity, higher = more binding, comparable within an allelic series) | – | –
5 | CCCCGGCG | – | – | 9.68 upbm affinity estimate (log intensity, higher = more binding, comparable within an allelic series) | – | – | 9.01 upbm affinity estimate (log intensity, higher = more binding, comparable within an allelic series) | – | 9.73 upbm affinity estimate (log intensity, higher = more binding, comparable within an allelic series) | – | – | 9.89 upbm affinity estimate (log intensity, higher = more binding, comparable within an allelic series) | – | – | – | 9.94 upbm affinity estimate (log intensity, higher = more binding, comparable within an allelic series) | – | – | – | – | –

Reference: publication PMC11006913
